This is one part of a sample in which hits are shown more often than they occur.
GIRK2 activator – Activates human GIRK2-containing potassium channels. 34,000 tested, under 10 active. HEK293 GIRK2/NPY4 cells, thallium flux fluorescence. AID 1259324. P48051. activation (% efficacy), % for hits at 37.5 µM;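 active = primary screen hit, no activity in plain HEK293 cells, and in GIRK2-only cells above 5% efficacy rising with concentration; inactive = the rest, including fluorescent compounds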;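 note: efficacy is normalized control-subtracted fluorescence 15 s after thallium addition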
Target sequence (P48051 whole entry, looked up): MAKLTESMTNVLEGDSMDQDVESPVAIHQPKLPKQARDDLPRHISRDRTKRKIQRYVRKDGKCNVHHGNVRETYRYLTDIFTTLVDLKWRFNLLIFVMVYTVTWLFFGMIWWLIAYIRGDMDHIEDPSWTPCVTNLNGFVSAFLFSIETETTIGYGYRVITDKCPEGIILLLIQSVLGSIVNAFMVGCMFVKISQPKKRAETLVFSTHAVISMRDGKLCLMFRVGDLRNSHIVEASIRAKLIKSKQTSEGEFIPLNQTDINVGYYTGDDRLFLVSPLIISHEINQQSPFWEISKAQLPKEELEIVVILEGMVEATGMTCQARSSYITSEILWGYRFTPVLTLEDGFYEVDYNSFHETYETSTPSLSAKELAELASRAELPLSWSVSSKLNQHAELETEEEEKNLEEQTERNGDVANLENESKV
AMPAR-TARP mod – modulates AMPAR-stargazin complexes; O88602+P19491; HEK293 GluA2+stargazin, membrane potential dye (FDSS), glutamate EC50; hits were called plate by plate, in both directions; calls only at 30 µM; 40,000 compounds, 3.5% hits; AID 1259245;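 active = any of four per-well response measures lying three or more SD from its plate-wide compound average, in either direction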
* = called active by the depositor; i = inactive; · = not tested or not shown; + = active, no number.

SMILES | GIRK2 activator | AMPAR-TARP mod
COc1ccc(OC)c2sc(N(CCN(C)C)C(=O)c3cc(C)nn3C)nc12 | i | +
CC(C)N1CCc2c(sc(NC(=O)c3ccn(C)n3)c2C(N)=O)C1 | i | i
Cc1cc(C)cc(NC(=O)N2CCC3(CC2)NC(=O)N(Cc2ccc(Cl)cc2)C3=O)c1 | i | i
O=C(NCCOc1ccc(F)cc1)c1ccc([N+](=O)[O-])cc1 | i | i
COc1ccc(-c2ccc(=O)n(CCNS(=O)(=O)c3ccc(F)c(C(F)(F)F)c3)n2)cc1 | · | i
Cc1ccc(S(=O)(=O)c2c(C)nn(C(C)(C)C)c2OC(=O)c2ccccc2C)cc1 | · | i
C=CCN1CC(c2nc3ccccc3n2Cc2ccc(Cl)c(Cl)c2)CC1=O (stereo not given) | · | i
Cn1ccnc1N1CCN(C(=O)Cc2cccs2)CC1 | i | i
CCOc1ccccc1C(=O)NNC(=O)c1ccc(=O)n(Cc2ccccc2)c1 | i | i
CSc1ccccc1NC(=O)C(=O)NCCc1ccc(Cl)cc1 | i | +
COc1ccc(OCC(=O)Nc2ccc(CC(=O)N3CCOCC3)cc2)cc1 | i | +
Cc1ccc(-c2noc(-c3cn(CC(=O)NC(C)C)c4nc(C)ccc4c3=O)n2)cc1 | i | i
COc1ccc(-c2cc(OCC(=O)Nc3ccc(OC)cc3OC)c3ccccc3n2)cc1 | i | i
Cc1cc(C(=O)Nc2cccc3c2C(=O)NC3=O)on1 | i | +
O=C(NCc1cccs1)C(=O)Nc1c2c(nn1-c1ccc(Cl)cc1)CSC2 | i | i
CCOc1ccc(-n2nnnc2CN2CCN(C(=O)c3c(F)cccc3Cl)CC2)cc1 | i | +
COc1cc(Br)c(/C=C/c2ccc3cccc(O)c3n2)cc1OC | · | i
CC(c1ccccc1)n1c(C2CC(=O)N(C(C)(C)C)C2)nc2ccccc21 (stereo not given) | · | +
COc1cccc(COc2coc(C(=O)Nc3ccc(C)c(F)c3)cc2=O)c1 | i | i
CCN(CC)C(=O)CSc1nnc(-c2cn(C)nc2OC)n1CC | i | i
O=C(/C=C/c1ccccc1Cl)Nc1ccc2c(c1)C(=O)N1CCCCC1CCO2 (stereo not given) | i | i
CC(C)S(=O)(=O)c1ccc(N2CCN(c3cccc(Cl)c3)CC2)nn1 | i | ·
COc1ccc(Br)cc1S(=O)(=O)N1CCCCCC1 | · | +
O=C(Nc1ccc(OC(F)(F)F)cc1)c1ccc(S(=O)(=O)NC2CC2)o1 | i | i
O=C(c1cccc([N+](=O)[O-])c1)N(CCN1CCOCC1)c1nc2ccc(F)cc2s1 | · | i
SMILES | GIRK2 activator | AMPAR-TARP mod
O=C(NCc1n[nH]c(=O)c2ccccc12)c1cnn(-c2ccccc2)n1 | i | i
COc1ccc(-c2nnc(NC(=O)C3CCCN3S(C)(=O)=O)o2)c(OC)c1 (stereo not given) | i | i
CC(C)(C)c1cc(NCCCn2ccnc2)n2ncc(-c3ccccc3)c2n1 | i | i
C=CCN1C(=O)SC(CC(=O)Nc2ccc(Br)cc2)C1=O (stereo not given) | i | +
COc1cccc(OCC(=O)NCC(C)(O)c2ccc(-c3ccccc3)cc2)c1 (stereo not given) | i | +
O=C(Nc1cccc(-c2cnc3n2CCC3)c1)c1ccc2nc[nH]c2c1 | i | +
Oc1cccc2ccc(/C=C/c3cccc(Cl)c3Cl)nc12 | · | i
Cc1ccc(-c2ccc(N3CCN(C(=O)Cc4cccs4)CC3)nn2)cc1 | i | i
CCc1nc(-n2nc(C)cc2N)c2c3c(sc2n1)CCC3 | i | +
Cc1nc2ccc3nc(NC(=O)c4ccc(S(=O)(=O)N(C)C5CCCC5)cc4)sc3c2s1 | · | i
COc1cccc2cc(S(=O)(=O)c3cccc(C#N)c3)c(=O)oc12 | i | i
Cc1cc(C(=O)NCC2CCN(C(=O)c3cc4ccccc4o3)CC2)c(C)o1 | i | i
CCOc1ccc2ccccc2c1C(=O)NCc1ccsc1 | i | +
O=[N+]([O-])c1ccccc1S(=O)(=O)NCC1COC2(CCCCC2)O1 (stereo not given) | i | i
Cn1nc(CNC(=O)c2ccccc2C(=O)c2ccccc2)c2ccccc2c1=O | i | i
Cc1cccc(NC2SC(=O)N(C(C)C)C2=O)c1 (stereo not given) | i | i
COc1ccc(CCNC(=O)Cn2ncn3nc4c(c3c2=O)CCCC4)cc1OC | i | ·
O=C(CCCS(=O)(=O)c1ccccc1)Nc1nc2ccc([N+](=O)[O-])cc2s1 | i | +
CCN(CC)S(=O)(=O)c1ccc(C(=O)Nc2nnc(-c3cc(C)n(C)n3)o2)cc1 | i | +
Cc1c(NC(=S)NC(=O)c2ccccc2Cl)c(=O)n(-c2ccccc2)n1C | i | i
CCOc1ccc(Cl)cc1S(=O)(=O)N1CCCC(C)C1 (stereo not given) | · | +
O=C(CCSc1ccccc1)Nc1cc(-c2cccs2)nn1CCO | i | +
COc1ccc(S(=O)(=O)CCCC(=O)Nc2nc(-c3cc([N+](=O)[O-])cs3)cs2)cc1 | i | +
CC(C)N1CCc2c(sc(NC(=O)c3ccc(C#N)cc3)c2-c2nc3ccccc3s2)C1 | · | i
O=C(N1CCC(Cn2cccn2)CC1)C1(c2ccc(Cl)cc2)CCCC1 | i | +
SMILES | GIRK2 activator | AMPAR-TARP mod
O=S(=O)(Nc1cccc(C(F)(F)F)c1)c1c(Cl)cccc1Cl | i | +
Cc1ccc(C)c(S(=O)(=O)N2CCN(c3ccc4nnc(-c5ccco5)n4n3)CC2)c1 | i | i
COc1ccc(OC)c(-c2ccc(=O)n(Cc3ccc(Cl)cc3Cl)n2)c1 | i | i
Cc1noc(-c2ccn3c(=O)n(CC#N)nc3c2)n1 | i | i
CCOc1cc(C)ccc1S(=O)(=O)N1CC(C)CC(C)C1 (stereo not given) | · | +
COc1ccc(S(=O)(=O)N2CCN=C2SCc2ccc(Cl)cc2)cc1 | · | i
CN1CCN(C(=O)c2cc3c(=O)n(C)c(=O)n(C)c3s2)CC1 | i | +
COc1ccc(S(=O)(=O)c2c(C)cc(C)n(CC(=O)NCc3ccc(C)cc3)c2=O)cc1 | i | i
COc1ccc2nc(N(CCN3CCOCC3)C(=O)/C=C/c3cccc([N+](=O)[O-])c3)sc2c1 | i | +
O=S(=O)(Oc1c(Cl)cc(Cl)c2cccnc12)N1CCCCCC1 | · | i
Cc1ccc(S(=O)(=O)Nc2nc(CCC(=O)Nc3cccc(Cl)c3)cs2)cc1 | i | +
Cc1ccc(CNC(=O)Cn2cnc(C(C)C)cc2=O)cc1 | i | +
CN(c1ccsc1C(=O)Nc1cccc(Cl)c1)S(=O)(=O)c1ccccc1 | i | i
Cc1ccc(Cl)cc1S(=O)(=O)NCC(c1cccn1C)N(C)C (stereo not given) | i | i
COc1ccc(Br)cc1S(=O)(=O)N1CCN(c2c(C)cccc2C)CC1 | · | i
COc1cccc(OCC(=O)Nc2ccc(OC)c(N3CCCCC3=O)c2)c1 | i | i
Cc1cccc(OCC(=O)NCCS(=O)(=O)N2CCN(Cc3ccccc3)CC2)c1 | i | i
CC(C)S(=O)(=O)c1cccc(C(=O)Nc2sc3c(c2C(N)=O)CCCC3)c1 | i | i
Cc1ccc(C)c(NC(=O)Cc2csc(NC(=O)c3ccc(=O)[nH]c3)n2)c1 | i | i
Cn1c(=O)c2cc(C(=O)NCC3CCCO3)sc2n(C)c1=O (stereo not given) | i | i
Cc1c(Cl)cccc1NC(=O)CCc1csc(NC(=O)c2ccco2)n1 | i | i
O=C(CCc1ccccc1)NCCn1ncc2c(N3CCN(c4ccc(F)cc4)CC3)ncnc21 | i | i
